The term inhibition denotes the change of the read-out against control, counted positive when it falls.

We go through 94 molecules from PubChem BioAssay AID504766 (The Scripps Research Institute Molecular Screening Center, 2011).

In all, about 340,000 compounds went through this assay and about 3,400 (1%) were called active.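 How the source made its calls: active means inhibition above the mean over all tested compounds plus 3 SD (cut at about 4.2% in these data); inactive means the rest.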 Only a selection was taken, and actives are over-represented in it overall.

In this assay the target is Nuclear receptor subfamily 0 group B member 1 (Homo sapiens) (UniProt P51843). As to the kind of experiment: relief of DAX1 transcriptional repression – cell-based, HEK293, Gal4-DAX1, luciferase luminescence, primary screen (AID 504766).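 Further: 0% = DAX1-transfected cells with DMSO and 100% = empty-vector control cells with DMSO; inhibition shows as a rise in luminescence from relieved DAX1 repression.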 Particulars: HEK293 Gal4-DAX1 luciferase reporter, at 6.75 µM, active compounds read high. A general note: Reporter assays use an easily measured gene product as a stand-in for the process of interest.
Nuclear receptor subfamily 0 group B member 1 (Homo sapiens), sequence (P51843 207-470 limits assumed): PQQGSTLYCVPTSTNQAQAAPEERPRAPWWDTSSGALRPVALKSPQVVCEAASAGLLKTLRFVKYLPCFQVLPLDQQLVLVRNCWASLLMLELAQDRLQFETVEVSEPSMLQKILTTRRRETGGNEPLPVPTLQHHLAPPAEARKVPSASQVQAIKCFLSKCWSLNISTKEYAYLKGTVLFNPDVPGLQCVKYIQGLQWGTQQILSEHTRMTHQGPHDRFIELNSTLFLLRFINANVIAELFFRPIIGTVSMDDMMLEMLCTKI
With `C#CCN(C[C@H]1[C@H](OC(=O)NC2CCCC2)[C@H](OC(=O)NC2CCCC2)C[C@H]2C(=O)N(c3ccccc3)C(=O)[C@@H]12)S(=O)(=O)c1ccc(C)cc1`, the inhibition is -0.02% (inactive).

`c1ccc(-c2cc(-c3ccccc3)[nH]n2)cc1`: the inhibition is 5.19% (active).

Consider `O=C(CC(c1ccccc1)c1ccccc1)NCC(O)c1ccc([N+](=O)[O-])cc1` (centres undefined), for which the inhibition was 0.2% (inactive).

Regarding `COc1ccc(-c2csc(Nc3cccc(C)n3)n2)cc1OC`, the inhibition was 3.01% (inactive).

Consider `COC(=O)c1ccccc1N=NNc1ccc([N+](=O)[O-])cc1`, for which the inhibition is 2.03% (inactive).

As to `COc1ccc(-c2noc(CCC(=O)N3CCN(c4cccc(C)c4)CC3)n2)cc1`, the inhibition is 0.39% (inactive).

Take `C[C@H](CO)N1C[C@H](C)[C@@H](CN(C)S(=O)(=O)c2ccc(Oc3ccccc3)cc2)OCc2cn(nn2)CCCC1=O`: the inhibition was 0.27% (inactive).

For the molecule `CC(C)n1ncc2c(C(=O)N3CCN(Cc4cccs4)CC3)cc(C3CC3)nc21`, the inhibition is -1.38% (inactive).

With `CC(C)(C)NC(=O)C(=O)NN=C1CCCCCCC1`, the inhibition is 6.84% (active).

On to `Nc1ccc2c(c1)C(O)c1ccc(Cl)cc1-2` (centres undefined), for which the inhibition was 1.37% (inactive).

As for `CCOC(=O)c1c(NC(=S)SC)sc(C(=O)N2CCc3ccccc3C2)c1C`, the inhibition was 0.87% (inactive).

Consider `O=C(c1ncn2c1c(=O)[nH]c1ccccc12)N1CCc2ccccc2C1`, for which the inhibition was -0.1% (inactive).

On to `Cc1ccc(-c2ccc(/C=N/NC(=O)CN3CCOCC3)o2)cc1[N+](=O)[O-]`, for which the inhibition was -1.47% (inactive).

As to `Cn1c(CCN2CCN(c3ccccn3)CC2)nc2cc(NS(=O)(=O)c3ccc(F)cc3)ccc21`, the inhibition was 0.29% (inactive).

Take `Cc1ccc(S(=O)(=O)N2C[C@H]3C(=O)C[C@@H](c4cccc5ccccc45)N(S(=O)(=O)c4ccc(C)cc4)[C@H]3C[C@H]2c2ccc(Cl)cc2)cc1`: the inhibition is -0.08% (inactive).

`O=C(NCc1ccc(F)cc1)C1CCC(CNc2c(N3CCOCC3)c(=O)c2=O)CC1` (centres undefined): the inhibition is 5.78% (active).

With `COc1ccc(NC(=O)CN(C)C(=O)c2cc(C)oc2C)cc1`, the inhibition is -0.29% (inactive).

In the case of `C[C@@H]1CN([C@@H](C)CO)C(=O)c2cc(NS(C)(=O)=O)ccc2O[C@@H](C)CCCCO[C@H]1CN(C)C(=O)Nc1ccc2c(c1)OCO2`, the inhibition was 0.65% (inactive).

`COC(=O)c1sccc1NC(=O)c1ccc(Cl)cc1`: the inhibition was 0.77% (inactive).

With `O=C1OCCC1=COCCCCOC=C1CCOC1=O`, the inhibition is -0.66% (inactive).

As for `C[C@H]1CN(c2ccc(Br)cc2)C(=O)[C@@H]1CC(=O)Nc1ccc(Br)cc1`, the inhibition was 0.61% (inactive).

With `COc1ccc([C@H]2N[C@]3(CCCN(CC4CCCCC4)C3=O)[C@H]3C(=O)N(C)C(=O)[C@@H]23)cc1`, the inhibition is 0.64% (inactive).

Take `CC1=C(C(=O)N(C)C)CC(CC(=O)NCCc2ccccn2)C(=O)N1CCC1=CCCCC1` (centres undefined): the inhibition was 1.44% (inactive).

Turning to `N#Cc1c(C(F)(F)F)cc(-c2ccc(Cl)cc2)nc1SCC(=O)O`, the inhibition is 4.58% (active).

Consider `Cc1nc2ccccn2c(=O)c1NC(=O)c1ccc(Br)o1`, for which the inhibition was 1.03% (inactive).

As to `N#CCCN(C(=S)Nc1ccc(Cl)c(Cl)c1)C1CCCCC1`, the inhibition was -0.53% (inactive).

Consider `O=C(c1ccc(F)cc1)n1c(=S)nc2ccccn21`, for which the inhibition was 5.47% (active).

In the case of `COC(=O)C(C)NC(=O)COc1ccc2ccccc2c1` (centres undefined), the inhibition was 4.35% (active).

Consider `CCn1c(SCC(=O)NC2CCCC2)nnc1-c1ccoc1C`, for which the inhibition was 4.45% (active).

Regarding `COCOCCn1cc(CN2CCS(=O)(=O)N(Cc3ccc(-c4cccc(N(C)C)c4)cc3)C(CC(C)C)C2=O)nn1` (centres undefined), the inhibition was 2.25% (inactive).

As to `CCCCCCN1C[C@@H](O)[C@H](n2cc(COC(=O)c3ccccc3)nn2)C[C@@H]1c1ccc(Cl)cc1`, the inhibition is 0.09% (inactive).

Turning to `Cc1snc(SCc2c(F)cccc2Cl)c1C#N`, the inhibition is -1.64% (inactive).

`CC1CCC2(CC1)NC(=O)N(CC(=O)NCc1ccco1)C2=O` (centres undefined): the inhibition was 3.52% (inactive).

`O=C(CCC(=O)N1CCN(S(=O)(=O)c2ccccc2)CC1)NC1CCCc2ccccc21` (centres undefined): the inhibition is 0.76% (inactive).

On to `C[C@H]1CN([C@@H](C)CO)C(=O)c2cc(-c3cccc(F)c3)cnc2O[C@@H]1CN(C)S(C)(=O)=O`, for which the inhibition was 3.06% (inactive).

Turning to `c1cc(-n2cnnn2)ccc1NC1=NCCC1`, the inhibition is 5.97% (active).

For `CC1CCCCC1NC(=O)Cn1c(=O)cnc2ccccc21` (centres undefined), the inhibition is -1.16% (inactive).

Consider `O=C(Nc1cccn(Cc2ccccc2Cl)c1=O)NC1CCCCC1`, for which the inhibition was -1.6% (inactive).

With `O=S(=O)(c1ccccc1)N1CCc2ccccc21`, the inhibition is 5.18% (active).

`COc1ccc(NC(=O)CN2C(=O)CSC2=O)cc1`: the inhibition is 4.34% (active).

Consider `CCN(CC)C(=O)C1=C(C)N(Cc2ccc(OC)cc2)C(=O)C(CC(=O)NCCCCc2ccccc2)C1` (centres undefined), for which the inhibition is -0.34% (inactive).

On to `C[C@@H]1CN([C@@H](C)CO)C(=O)CCCn2cc(nn2)CO[C@H]1CN(C)S(=O)(=O)c1ccc(-n2cccn2)cc1`, for which the inhibition was 1.04% (inactive).

Take `O=C(NCC(F)(F)F)c1ccc(S(=O)(=O)NCCc2ccc3c(c2)OCCO3)cc1`: the inhibition is 1.37% (inactive).

On to `O=C(NCCOc1ccccc1)N1[C@H]2CC[C@@H]1C=C(c1ccc(F)cc1OCc1ccccc1)C2`, for which the inhibition is 0.36% (inactive).

Turning to `COc1ccc(NC2CCCN(C(=O)c3ccccc3-c3ncc[nH]3)C2)cc1` (centres undefined), the inhibition was -0.18% (inactive).

As to `O=C(CN1CCN(S(=O)(=O)c2cc(Cl)ccc2Cl)CC1)c1ccc(O)c(O)c1`, the inhibition is 0.26% (inactive).

Consider `Cc1ccc(C(=O)NC(C)C(c2cccs2)N2CCOCC2)cc1C` (centres undefined), for which the inhibition was 0.43% (inactive).

Consider `COc1ccc(C(CNC(=O)CSc2ccccc2)N2CCOCC2)cc1` (centres undefined), for which the inhibition was 1.43% (inactive).

Regarding `COc1ccc(S(=O)(=O)N(C)C)cc1NC(=O)COC(=O)c1n[nH]c2ccccc12`, the inhibition was -0.33% (inactive).

As for `COc1ccccc1OCC(=O)O/N=C(\N)c1ccccn1`, the inhibition is 2.91% (inactive).

Consider `COc1ccc(-c2nnc(-c3ccc4ccccc4c3)o2)cc1`, for which the inhibition is 0.71% (inactive).

Take `CCc1cc(-c2nnn(CCC3COCCO3)c2CC)ccc1-c1cn(Cc2ccc3ccccc3c2)nn1` (centres undefined): the inhibition was -3.79% (inactive).

As to `Cc1cc(Cl)ccc1C(=O)C1CCCN(C(=O)c2ccc3c(c2)OCO3)C1` (centres undefined), the inhibition was 0.21% (inactive).

Take `C[C@H](CO)N1C[C@H](C)[C@@H](CN(C)Cc2ccc3c(c2)OCO3)OCc2cnnn2CCCC1=O`: the inhibition was 0.31% (inactive).

Turning to `CCN1C(=O)[C@H]2[C@@H](c3ccccc3)N[C@]3(CCCN(Cc4ccc(C)cc4)C3=O)[C@H]2C1=O`, the inhibition is 0.28% (inactive).

On to `O=C(CSc1nnc2ccc(-c3ccncc3)nn12)N1CCCCC1`, for which the inhibition is 4.62% (active).

In the case of `COc1cccc(CSc2nc3nc(C)cc(C)n3n2)c1`, the inhibition was 1.86% (inactive).

Turning to `CCOC(=O)N1CCN(C(=O)c2cc3c(-c4ccc(Cl)cc4)nn(C)c3s2)CC1`, the inhibition was 4.96% (active).

Take `C[C@H]1CN([C@@H](C)CO)C(=O)CCCn2cc(nn2)CO[C@@H]1CN(C)S(=O)(=O)c1ccc(-n2cccn2)cc1`: the inhibition was 2.41% (inactive).

For the molecule `CCN(CC)C(=O)C(=O)Nc1cccc(Br)c1`, the inhibition was 1.59% (inactive).

In the case of `CCOC(=O)N1CCN(Cc2nc(Cc3cccc(C(F)(F)F)c3)no2)CC1`, the inhibition was 4.88% (active).

As to `COC(=O)[C@H]1C[C@H](OC(=O)NCc2ccccc2)[C@@]2(O)CN(S(=O)(=O)c3ccc(C)cc3)CC2[C@H]1C(=O)OC` (some centres undefined), the inhibition was 0.61% (inactive).

Turning to `Cn1c2c(c(=O)n(C)c1=O)C(c1cccc(F)c1)C(C#N)=C(N)O2` (centres undefined), the inhibition was 5.95% (active).

In the case of `O=C(Cn1c(=S)nc2ccccn21)N1CCc2ccccc2C1`, the inhibition was 1.21% (inactive).

Consider `Cc1ccc(C(=O)OCC(=O)NC2CCCCCCC2)cc1C`, for which the inhibition was 1.83% (inactive).

In the case of `C[C@@H]1CN([C@@H](C)CO)S(=O)(=O)c2ccc(-c3ccc(C(=O)N(C)C)cc3)cc2O[C@@H]1CN(C)Cc1ccccc1C(=O)O`, the inhibition was 3.37% (inactive).

Consider `C[C@@H]1CN([C@H](C)CO)C(=O)c2cc(Br)cnc2O[C@@H]1CN(C)Cc1cncnc1`, for which the inhibition is 0% (inactive).

With `O=C(CN1C(=O)NC2(CCCCCC2)C1=O)NC1CC1`, the inhibition was -0.19% (inactive).

As for `CC1=C(C(=O)N(C)C)CC(CC(=O)NCCN2CCOCC2)C(=O)N1Cc1ccccc1` (centres undefined), the inhibition was 0.86% (inactive).

`CC(=O)N1CCN(CCN=CC2=C(O)CC(C)(C)CC2=O)CC1`: the inhibition was 0.1% (inactive).

With `Cn1nnc(NC(=S)NC(=O)c2ccccc2)n1`, the inhibition is 0.45% (inactive).

`Cc1ccc(S(=O)(=O)N2CCC(C(=O)N3CCCCCCC3)CC2)cc1`: the inhibition is -0.36% (inactive).

With `COc1cc2c(=O)n(C)c3ccccc3c2cc1OC`, the inhibition was 0.78% (inactive).

For `CCOC(=O)C1(C(F)(F)F)N=C(N(C)C)OC(N(C)C)=N1`, the inhibition was 5.05% (active).

As for `Cc1ccccc1Nc1nc(N)nc(CSc2ccccc2)n1`, the inhibition was 3.71% (inactive).

As to `O=C(C1CCCO1)N1CCN(C(=O)C23CC4CC(CC(C4)C2)C3)CC1` (centres undefined), the inhibition was -0.78% (inactive).

With `O=[N+]([O-])c1cc(Cl)cc(/C=N/NC(=S)Nc2cc(S(=O)(=O)N3CCOCC3)ccc2Cl)c1O`, the inhibition is 4.75% (active).

As for `Cc1cccc(C)c1NC(=O)CNC(=O)c1ccc(N2CCOCC2)c([N+](=O)[O-])c1`, the inhibition is 0.52% (inactive).

Consider `CC1(C)NC(=O)N(CC(=O)Nc2ccc(-c3ccccc3)cc2)C1=O`, for which the inhibition was 1.36% (inactive).

`CCCCN(C(C)=O)c1ccc2c(c1)C1CC2CCN1Cc1ccccc1` (centres undefined): the inhibition was 1.48% (inactive).

Consider `COc1ccc(-n2c(-c3ccc(Cl)cc3)n[nH]c2=S)c(OC)c1`, for which the inhibition is 0.25% (inactive).

Take `c1ccc(-c2ccc3c(c2)NC(C2Nc4cc(-c5ccccc5)ccc4O2)O3)cc1` (centres undefined): the inhibition is -0.52% (inactive).

As for `O=C1CCC(C(=O)OCC(=O)Nc2ccc(OC(F)F)cc2)=NN1`, the inhibition was 0.5% (inactive).

For the molecule `CC(=O)C1C(c2ccc(Cl)cc2)c2c(n[nH]c2C)CC1(C)O` (centres undefined), the inhibition is 5.48% (active).

For `CCOC(=O)C(NC(C)=O)C(=O)Nc1ccc(OC)cc1` (centres undefined), the inhibition is 1.97% (inactive).

On to `CN(C)/C=C(/C(=O)c1ccccc1)S(=O)(=O)c1ccc(Cl)cc1`, for which the inhibition was -0.08% (inactive).

For the molecule `CCn1c(CSCc2c(Cl)cccc2Cl)n[nH]c1=S`, the inhibition is -0.93% (inactive).

Consider `COc1ccc(NC(=O)N(C)C[C@@H]2OCc3cn(nn3)CCCC(=O)N([C@H](C)CO)C[C@H]2C)c(OC)c1`, for which the inhibition is -0.22% (inactive).

Turning to `CNC(=O)c1ccc(CN(C)C(=O)c2cc(C3CC3)nc3c2cnn3C(C)C)cc1`, the inhibition was 0.25% (inactive).

On to `COc1ccccc1OCCNC(=O)CCNC(=O)c1ccccc1Cl`, for which the inhibition is 0.98% (inactive).

As to `COC(=O)c1sccc1NC(=O)c1csc2c1CCCC2`, the inhibition is 4.39% (active).

Turning to `CCc1ccc(N(CC(=O)Nc2sc3c(c2C(=O)OC)CCCC3)S(C)(=O)=O)cc1`, the inhibition is 5.84% (active).

For `C#CCN(C[C@@H]1[C@@H](OC(=O)NC2CC2)[C@@H](OC(=O)NC2CC2)Cn2c(=O)ccc(=O)n21)S(=O)(=O)c1ccc(C)cc1`, the inhibition is -0.06% (inactive).

Turning to `COc1ccc(NC(=O)C(Br)C(C)C)cc1` (centres undefined), the inhibition is 1.41% (inactive).
